Shown is part of a subset that was picked to be rich in hits.
KDM5B inhibitor: Primary screen for KDM5B Histone Demethylases FDH-coupled qHTS; KDM5B demethylase, FDH-coupled NADH fluorescence (FDH is formaldehyde dehydrogenase); Potency, µM (top dose mostly 57.7 µM), hits mostly inhibitors; 220,000 compounds, 2.6% hits; AID 1347165, 2019; active = well fitted inhibition curve with a large enough effect; also: nearly all actives have a fitted effect of over 70% in size
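Inhibition is measured as reduced NADH fluorescence generation from FDH coupling to formaldehyde release. Truncated KDM5BΔAP at 200 nM final acts on H3K4me3 peptide (12.5 µM in substrate mix) in pH 7.5 HEPES buffer with Tween-20, 30 min, room temperature.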
A number is an active result; n = inactive.

SMILES	KDM5B inhibitor
Cc1cc(NC(=O)N(Cc2ccco2)C2CC2)n(C)n1	n
CSc1nccc(-c2ccc(C)c(C)c2)n1	n
Cc1cc(C(=O)OCC(=O)NC2(C#N)CCCCC2)c2ccccc2n1	n
COc1ccccc1CN1CCC[C@H]1c1nc(-c2ccc(F)cn2)no1	n
COc1cccc(-c2cc3c(=O)n(CCNC(=O)c4ccc(OC)c(F)c4)ccn3n2)c1	20µM
Cc1ccc(-c2c(N)oc3ccccc3c2=O)cc1	n
C=CCN(C)C(=O)[C@@H](C)C1CC[C@@]2(C)Cc3sc(CSc4ccccc4)nc3[C@@H](C)[C@@H]2[C@H]1O (stereo not given in full)	n
O=C(c1nc(-c2ccsc2)c2ccccn12)N1CCOCC1	35.5µM
O=C(NCc1ccc(OC(F)F)cc1)c1cc(Cl)ccc1-n1cnnn1	n
COc1ccc2c(c1)CCc1c-2nc2ccccc2c1N1CCOCC1	n
O=C(NCC1CCCO1)c1ccccc1-c1nc(-c2ccccc2)no1 (stereo not given)	n
CCOc1ccc(C(=O)CC2(O)C(=O)Nc3ccc(Br)cc32)cc1 (stereo not given)	n
COc1ccccc1-c1nc(C(=O)NCCc2ccc(Cl)cc2)n2ccccc12	79µM
N#CCCC(C#N)Cn1nc(-c2ccc(F)cc2)c2ccccc2c1=O (stereo not given)	n
O=C(NCc1ccccc1Cl)C1CCCN(c2cnc3ccccc3n2)C1 (stereo not given)	n
COC(=O)N1CCCN(c2nc3ncccc3o2)CC1	25µM
COc1ccccc1N1C(=O)C(Cc2ccccc2)N=C1N1CCN(C)CC1 (stereo not given)	n
CCCOc1cc(C)c2c(c1C)C[C@H](C(C)C(=O)N1CCN(CC(=O)O)CC1)CC2 (stereo not given in full)	n
COc1ccc(NS(=O)(=O)c2ccc3c(c2)OCCCO3)cn1	n
Cc1ccc2oc(-c3ccccc3F)cc(=O)c2c1	n
CCc1cccc(C)c1NC(=O)Cn1ccn(-c2ccc(OC)c(OC)c2)c(=O)c1=O	n
COc1ccc(-c2cnc3[nH]cc(CC(=O)Nc4ccc(F)c(Cl)c4)c3c2)cc1	n
CCOC(=O)CSc1nc2c(c(=O)[nH]c(=O)n2C)n1Cc1cccc(Br)c1	n
COC(=O)CNC(=O)Cn1ccc2c(Cl)cccc21	n
CC(=O)Nc1ccc(NC(=O)c2cn(Cc3ccccc3)nc2-c2ccc(Cl)cc2)cc1	n
SMILES	KDM5B inhibitor
Cc1ccc(CNC(=O)c2cc(-c3cccnc3)nc3ccc(C)cc23)cc1	n
O=C(N[C@H]1CCN2C(=O)c3cc(-c4ccc(Cl)cc4)ccc3NC(=O)[C@H]12)C1CCCC1	25µM
Cc1cccc(Cn2c(-c3ccc(Cl)cc3)nc(C)c(CCO)c2=O)c1	n
COc1ccccc1C(=O)Oc1ccc(F)cc1C(=O)/C=C/c1ccc(Cl)cc1	n
O=C(N[C@H]1CCN2C(=O)c3cc(-c4ccc(F)cc4F)ccc3NC(=O)[C@H]12)C1CCCC1	n
COc1ccc(CNC(=O)c2cc(-c3ccc(Cl)cc3)n[nH]2)cc1	n
CC(C)OC(=O)N1CCC(COc2cnc3c(ccn3CC(N)=O)c2)CC1	39.8µM
COc1ccc(C)cc1NC(=O)Cn1nc2ccc(SC3CCCCC3)nn2c1=O	n
COc1ccc(OC)c(NC(=O)c2c(C)oc3ccn(Cc4cccc(F)c4)c(=O)c23)c1	25µM
Cn1nc(C(=O)OCc2nc(-c3ccc4c(c3)OCO4)no2)c2ccccc21	n
COCCn1c(Cc2ccccc2)nnc1SCc1cc2ccccc2nc1Cl	n
COCc1ccc2c(c1)c(OC(C)(C)C(=O)Nc1ccn(C)n1)nn2Cc1cccnc1	n
COCCOc1ncccc1-c1noc([C@@H]2CCCN2C2CCN(C)CC2)n1	n
CCc1noc(-c2cccn3c(CNC(=O)COc4ccc(F)cc4)nnc23)n1	22.4µM
Cc1ccc(C)c(Nc2nc(-c3ccc(-c4ccccc4)cc3)cs2)c1	n
NC(=O)c1cccnc1N1CCC2(CCCN(Cc3cccc(F)c3F)C2)C1 (stereo not given)	n
Cc1cccc(NC(=O)c2nn(-c3ccccc3)c(=O)c3ccccc23)c1C	n
CCC(C)NS(=O)(=O)c1ccc(N2C(=O)CCS2(=O)=O)cc1C (stereo not given)	n
C[C@H](C(=O)N1CCSCC1)C1CC[C@@]2(C)Cc3sc(Nc4c(Cl)cccc4Cl)nc3[C@@H](C)[C@@H]2[C@H]1O (stereo not given in full)	n
CCOc1cc(C(=O)OCC(=O)NC(N)=O)cc(OCC)c1OCC	n
N#Cc1cccc(C(=O)NCCSC(F)(F)F)c1	n
CCOc1ccc(NC(=O)c2cnc(N3CCCC3)nc2C)cc1	n
O=C(NCc1cccnc1)c1ccc2c(c1)-c1ccccc1C2	n
CCSC1=Nc2c(cnn2-c2ccc(C)c(Cl)c2)C2=NCCCN12	n
O=C(O)c1cc(C(=O)O)c2sc(=O)[nH]c2c1	n
SMILES	KDM5B inhibitor
CCCC(C(=O)NC12CC3CC(CC(C3)C1)C2)c1ccccc1 (stereo not given)	n
Cc1c(-c2ccccc2)oc2c(C(=O)OCC(=O)Nc3cc(Cl)ccc3F)cccc2c1=O	n
COc1ccc(CN2CCCN(C(=O)c3nn(-c4ccccc4)c(=O)c4ccccc34)CC2)cc1	n
NC(=O)c1cccc(CN2CCCC23Cc2ccccc2N(C(=O)c2ccc(Cl)cc2)C3)c1 (stereo not given)	79µM
C[C@@H]1CN(C(=O)c2cnc3c(O)cccn3c2=O)CC[C@@]1(O)C1CCC1	32µM
Cc1ncsc1C1N(C2CCN(Cc3cn(C)c4ccccc34)CC2)C(=O)C12CCCC2 (stereo not given)	n
CCC(C)NC(=O)CNC(=O)c1nn(-c2ccc(OC)cc2)c(=O)c2ccccc12 (stereo not given)	n
CCN(Cc1ccc(OC)c(OC)c1)S(=O)(=O)c1cnn(C)c1	n
CN(Cc1ccccc1)C(=O)CCc1ccnc(N2CCOCC2)c1	25µM
COc1cccc([S+](=O)([O-])N2CCc3nc(C(C)C)nc(-c4ccc(Cl)cc4)c3C2)c1	n
O=C(CSc1nc(Cl)nc2nc[nH]c12)NCCc1c[nH]c2ccccc12	n
CCOC(=O)C(C)On1c(-n2nc(C)cc2C)nc2ccccc2c1=O (stereo not given)	n
COc1ccc(-c2csc3c2NC(=O)CC3c2cc(C)ccc2C)cc1 (stereo not given)	n
O=C(CN1CCOCC1)N1CCC(N2C(=O)C3(CCCC3)C2c2ccccc2)CC1 (stereo not given)	n
Cc1nc2c(OCC(=O)OC(C)(C)C)cccn2c(=O)c1-c1cc(C)n(-c2ccc(Cl)cc2)n1	28µM
Cn1c(=O)c2c(nc(NCc3ccc4c(c3)OCO4)n2C)n(C)c1=O	n
Cc1ccc(-c2ccc3nnc(CNC(=O)c4nccc5ccccc45)n3n2)cc1	31.6µM
OC12CC3CC(C1)CC(NCc1cccc4ccccc14)(C3)C2	n
Cn1cc(-c2ccccc2)cc1C(=O)N1CCOCC1	n
Cc1oc(-c2ccccc2F)nc1CS(=O)(=O)CC(=O)NCCN(C)C	n
C#CCNC(=O)c1nc(-c2c(C)cccc2C)c2ccccn12	40µM
O=C(Nc1ccc(Cl)cc1)N1CCN(c2nc3ncccc3o2)CC1	n
CC(=O)Nc1ccc(NC(=O)CSc2ncnc3nc[nH]c23)cc1	n
O=C(NCCc1cnc[nH]1)c1nc(-c2ccccc2)cc2[nH]ccc12	n
COc1ccc(Nc2nc3ccccc3nc2NS(=O)(=O)c2ccccc2)c(OC)c1	n
CC(CCc1ccccc1)NCC1CCCO1 (stereo not given)	n
COc1ccccc1N1CCN(C(C(=O)O)c2c[nH]c3cc(OCc4ccccc4)ccc23)CC1 (stereo not given)	n
CC(C)c1nnc2ccc(N3CCC(C(=O)O)CC3)nn12	n

Bioassay records as filed in PubChem.
